The results in this text go back to PubChem BioAssay AID485364 (National Center for Advancing Translational Sciences (NCATS), 2010).

Molecules are shown by their SMILES. Among all 360,000 compounds or so, about 11,000 (3.1%) were called active. Another 4% or so got no clear call; they are omitted. The sample holds actives, similar compounds and a random draw of the others, so the mix is not that of the screen. Values without a mark were called inactive. Calls come from the whole dose curve; as a rule, active = well fitted inhibition curve with a large enough effect; inconclusive = small, poorly fitted or top-dose-only effect; inactive = no such curve, though single readings can be large or run the other way.
% is set by controls: 0 for no effect and ±100 for the full control effect; potency is the fitted concentration of half-maximal effect.

The target in the assay is Schistosoma mansoni thioredoxin glutathione reductase (TGR) (UniProt Q962Y6). Kind of assay: qHTS Assay for the Inhibitors of Schistosoma Mansoni Peroxiredoxins. Note: nearly all actives have a fitted effect of over 60% in size. Particulars: purified TGR, DTNB reduction, TNB absorbance 405 nm; series mostly up to 114 µM; activity change, negative = inhibition: at the top concentration. A digest of the protocol:
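TGR 20 nM + NADPH 100 uM (dispensed conc.), cpd preinc 15 min RT; start with NADPH (500 uM addition) then DTNB (15 mM addition). Kinetic TNB absorbance, 405 nm filter. Four-parameter Hill fit across titration.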
For orientation: In qHTS, concentration-response curves come from the screen itself.
In the case of `CCOC(=O)C(NC(=O)CC(C)C)(Nc1sc2c(c1C(N)=O)CCCC2)C(F)(F)F` (centres undefined), the “activity change, negative = inhibition” value was -18.7%.
On the same count and under the same terms, the figure for `COc1cc2c(cc1OC)C(COc1ccc(F)cc1)N(C(=O)c1ccccc1F)CC2` (centres undefined) is -1.72%.
As for `COc1ccc(C)cc1NC(=O)C(=O)NCCc1sc(-c2cccc(C)c2)nc1C`, the “activity change, negative = inhibition” value is 6.58%.
Still for that read-out and setting: the figure for `COc1ccc(OC)c(NC(=O)Cc2cccs2)c1` is 14.7%; for `S=C(Nc1cccnc1)Nc1ccccn1` it is -24.5%.
In the case of `COc1ccc(OC)c(CCNC(=O)CCCn2c(=O)c3cccn3c3cccnc32)c1`, the “activity change, negative = inhibition” value is 1.8%.
In the case of `CC(=O)c1ccc(OC(NC(=O)Cc2ccccc2)C(Cl)(Cl)Cl)cc1` (centres undefined), the Potency is 22.4 µM (active).
Take `C/C(=N/Nc1nc(-c2ccccc2)c(CC(=O)O)s1)c1ccccc1`: the Potency was 0.316 µM (active).
For the compound `Cc1ccc(NC(=O)CSc2nc3ccccc3c3nc(CCn4cncc4C)nn23)cc1F`, the “activity change, negative = inhibition” value was -0.64%.
The same measure, in the same setting: for `NS(=O)(=O)c1ccc(NC(=O)COC(=O)c2ccco2)cc1` the value was -0.38%.
As for `COc1ccc(-c2[nH]nc3c2C(c2ccncc2)C(C#N)=C(N)O3)cc1` (centres undefined), the “activity change, negative = inhibition” value was -12.7%.
Regarding `CCOC(=O)c1c(C)[nH]c(CCC(=O)NCCCN2CCN(c3cccc(Cl)c3)CC2)c1C`, the “activity change, negative = inhibition” value is -6.57%.
As to `CCOc1ccc(OCC)c(NC(=O)CN(c2ccc(C)cc2)S(=O)(=O)c2c(C)n[nH]c2C)c1`, the “activity change, negative = inhibition” value is 10.6%.
With `Nc1nc(SCC(=O)Nc2ccc(Cl)c([N+](=O)[O-])c2)n[nH]1`, the “activity change, negative = inhibition” value is -2.15%.
Same read-out and setting: the figure for `COc1ccc(CCNc2ncnc3c2cnn3-c2ccc(C)cc2)cc1` is -0.478%.
In the case of `O=c1c2ccccc2n(Cc2cccc(Cl)c2)c(=O)n1Cc1ccccc1`, the “activity change, negative = inhibition” value is -7.62%.
Regarding `CCSc1nc(O)c(C(c2cccc(OC)c2)c2c(O)nc(SCC)[nH]c2=O)c(=O)[nH]1`, the Potency is 5.01 µM (active).
Take `COc1cc(-n2c(C)nc3cc(C(=O)NCc4ccco4)ccc32)cc(OC)c1OC`: the “activity change, negative = inhibition” value is 0.602%.
Still for that read-out and setting: the figure for `CC(C)(C)C(=O)CSc1ccc(S(=O)(=O)N2CCCC2)cn1` is 6.79%.
Regarding `Cc1nnc(NCc2ccccc2)c2c1nnn2Cc1ccc(F)cc1`, the “activity change, negative = inhibition” value is 5.94%.
Take `O=C(CSc1cn(CC(=O)N2CCOCC2)c2ccccc12)Nc1ccccc1`: the “activity change, negative = inhibition” value is 11.4%.
Turning to `O=C(CC(c1cccs1)N1Cc2ccccc2C1=O)Nc1ccc(F)cc1F` (centres undefined), the “activity change, negative = inhibition” value was -8.15%.
As for `CCc1ccc(NC(=O)c2cc(S(=O)(=O)NC3CCCCCC3)ccc2F)cc1`, the “activity change, negative = inhibition” value is 3.87%.
Same read-out and setting: the figure for `O=S(=O)(NCc1ccccc1)c1ccc(S(=O)(=O)N2CCCC2)cc1` is -0.62%; for `Cc1ccc(CCNC(=O)c2ccc(CS(=O)(=O)Cc3cccc(C)c3)o2)cc1` it is -27.7%; for `Cc1ccsc1C1C(C#N)=C(N)OC2=C1C(=O)CC(C)(C)C2` (centres undefined) it is 0.359%.
On to `O=C(Nc1ccccc1-c1ccccc1)c1cccs1`, for which the “activity change, negative = inhibition” value was -1.38%.
As for `O=c1/c(=C/c2ccc(CNS(=O)(=O)c3ccccc3)o2)sc2n1CCN=2`, the Potency was 25.1 µM (active).
Consider `COc1ccc(CNc2nc(-c3ccc(Cl)cc3)nn2S(=O)(=O)c2ccc(C)cc2)cc1`, for which the “activity change, negative = inhibition” value was -0.796%.
Still for that read-out and setting: the figure for `COc1cc(Cl)c(NC(=O)CC(C)S(=O)(=O)c2cc3c(cc2C)NC(=O)CO3)c(OC)c1` (centres undefined) is -4.41%.
For `O=C(COC(=O)[C@H](Cc1ccccc1)NC(=O)c1cccs1)Nc1cc(F)ccc1F`, the “activity change, negative = inhibition” value is 2.43%.
Same read-out and setting: for `O=C(Nc1cccnc1)c1cc2cc(Br)ccc2oc1=O` the value was -25.1%; for `COC(=O)C(CC(=O)Nc1cc(C)ccc1C)Nc1ccccc1OC` (centres undefined), -24.7%.
As for `COc1cccc(N2C(=O)NC(=O)/C(=C\c3ccc([N+](=O)[O-])s3)C2=O)c1`, the Potency was 8.91 µM (active).
For `Cc1nc2sc3c(c2c(=O)n1NC(=O)CCl)CCCC3`, the Potency is 39.8 µM (active).
As for `CC(C)N1C(=O)N(c2ccccc2)C(C)(O)CC1(C)C` (centres undefined), the “activity change, negative = inhibition” value is 0.967%.
Take `CCc1nc(-c2cc(S(=O)(=O)N3CCN(c4ccc(OC)cc4)CC3)ccc2OC)no1`: the “activity change, negative = inhibition” value was 3.63%.
Take `CCOc1ccc(C2C(C#N)=C(N)N(N(C)C)C3=C2C(=O)CCC3)cc1` (centres undefined): the “activity change, negative = inhibition” value is 0.173%.
Same read-out and setting: the figure for `CC(C)c1ccc(NS(=O)(=O)c2ccc3[nH]cc(C(=O)NC4CCCC4)c(=O)c3c2)cc1` is 7.55%.
In the case of `CCOc1ccc(C(C)=O)cc1COC(=O)CNC(=O)c1cccs1`, the Potency is 11.2 µM (active).
Consider `COc1ccccc1N1CCN(CC(=O)NC(=O)NCc2ccco2)CC1`, for which the “activity change, negative = inhibition” value is 3.23%.
Regarding `CC1=C(C(=O)OCc2ccc(C)cc2)C(c2c(Cl)cccc2Cl)CC(=O)N1` (centres undefined), the “activity change, negative = inhibition” value was -1.29%.
In the case of `Cc1cccc(NC(=O)c2ccc([N+](=O)[O-])o2)c1`, the Potency is 31.6 µM (active).
Regarding `CCCCn1c(N)c(N(CC)C(=O)/C=C/c2ccco2)c(=O)[nH]c1=O`, the Potency was 22.4 µM (active).
Consider `O=C(NC(=S)Nc1cccc(-c2ccc(CO)o2)c1)c1cccs1`, for which the Potency was 20 µM (active).
`O=C(NC1(C(F)(F)F)N=C(c2ccccc2)N(C2CCCCC2)C1=O)c1ccccc1F` (centres undefined): the “activity change, negative = inhibition” value is -12.4%.
Regarding `O=C(Cc1ccc(Cl)cc1)NC(=S)Nc1ccccc1O`, the “activity change, negative = inhibition” value is -7.71%.
As for `Cc1cccc(NC(=O)c2ccc(COc3ccccc3[N+](=O)[O-])o2)n1`, the “activity change, negative = inhibition” value was -4.93%.
Still for that read-out and setting: for `Cc1ccc(OC(=O)CSc2nnc(-c3cccs3)o2)cc1` the value was -0.547%.
